Only some compounds are listed: those with a hit (about 15% of all), similar ones and a draw of the others.
Pf growth 48h: P. falciparum growth inhibition at 48 hours (one generation). P. falciparum luciferase growth in erythrocytes, 48 h. Potency, µM (series often up to 28.7 µM), for inactives: top-dose activity change, negative = inhibition, hits mostly inhibitors. 310,000 tested, 5.9% active; note: potency is the fitted concentration of half-maximal effect; % is set by controls: 0 for no effect and ±100 for the full control effect
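In quantitative HTS format, infected erythrocytes bearing luciferase-reporter parasites were treated for a single generation at 37 C. Luminescence after adding detection reagent served as the growth measure.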
SARS PLP yeast: blocks SARS-CoV papain-like protease in a yeast assay; S. cerevisiae expressing SARS-CoV PLpro, growth rescue; Potency, µM (doses to about 32.9 µM), for the others: at the top dose activity, positive = growth rescue, actives largely listed as activators; 330,000 tested, 0.19% active; calls by dose curve; note: potency is the fitted concentration of half-maximal effect; 0% is about no effect; nearly all actives have a fitted effect of over 55% in size
HCMV inh: human cytomegalovirus inhibition; 410,000 tested, 4.5% active; activity change, negative = inhibition, % at 57.5 µM; HFF cells, HCMV-luciferase reporter, 72 h; hits give low values; in the data active = activity change below about -60%; inconclusive = no clear call, values can overlap the other calls; inactive = above about -39%; note: % is set by controls: 0 for no effect and ±100 for the full control effect
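Compounds were evaluated in HFFs infected with an HCMV luciferase reporter virus (MOI 1 PFU/cell). Luciferase in lysates collected 72 h post infection served as the replication measure.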
HCV inhibitor: inhibitors of hepatitis C virus infection. Huh7.5.1 HCVcc-Cre infection, luciferase reporter, 44 h. Potency, µM (series often up to 41.8 µM), inactives show at the top dose activity change, negative = inhibition, hits mostly inhibitors. 340,000 tested, 3.4% active; note: potency is the fitted concentration of half-maximal effect; % is set by controls: 0 for no effect and ±100 for the full control effect
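Cells (1,000/well) were plated 4 h before compound, then infected with HCVcc-Cre virus (~0.5 moi). After 44 h further culture, infection was read as luciferase luminescence following a 15 min substrate incubation at room temperature.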
Sm TGR inh: blocks Schistosoma mansoni thioredoxin glutathione reductase | 360,000 tested, 3% active | purified TGR, DTNB reduction, TNB absorbance 405 nm | Potency, µM (highest dose often 114 µM), without a hit: at the top dose activity change, negative = inhibition, usual class: inhibitors | AID 485364 | Q962Y6; note: potency is the fitted concentration of half-maximal effect; % is set by controls: 0 for no effect and ±100 for the full control effect; nearly all actives have a fitted effect of over 60% in size
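First, TGR (20 nM dispensed) and NADPH were mixed with compound. Second, a 15 min room-temperature incubation followed. Third, further NADPH and then DTNB were added to start the reaction. Finally, TNB absorbance was monitored kinetically.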
Pf growth 96h: inhibits malaria parasite growth, 96 h | 320,000 tested, 6.9% active | AID 504834 | Potency, µM (top dose mostly 28.7 µM), for the others: top-dose activity change, negative = inhibition, actives largely listed as inhibitors | P. falciparum luciferase reporter growth, 96 h; note: potency is the fitted concentration of half-maximal effect; % is set by controls: 0 for no effect and ±100 for the full control effect
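Parasite growth measured via integrated firefly luciferase reporter in P. falciparum. Infected erythrocytes at 2% hematocrit, 0.05% parasitemia final were treated 96 hours at 37 C under 5% CO2, and luminescence was read.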
* = called active by the depositor; ? = inconclusive; . = no result shown; ! = not active in a repeat; [ ] = remark or other dose. Unless noted, calls come from the whole dose curve; as a rule, active = well fitted curve in the direction sought with a large enough effect; inconclusive = small, poorly fitted or top-dose-only effect, or another doubt; inactive = no such curve, though single readings can be large; an effect the other way counts as inactive or inconclusive.

SMILES	Pf growth 48h	SARS PLP yeast	HCMV inh	HCV inhibitor	Sm TGR inh	Pf growth 96h
CC1CCCN(CCCNC(=O)c2ccc3c(c2)N(Cc2ccccc2F)C(=O)c2ccccc2S3(=O)=O)C1 (stereo unspecified)	2.08µM*	11.6%	-70.2*!	10µM*	5.9%	?
O=C(CSc1n[nH]c(=O)[nH]c1=O)N/N=C/c1ccccc1	-6.7%	16.0%	10.6	18.9%	-7.9%	42.1%
COCCn1c(C)cc2c(c1=O)C(c1ccccc1F)C(C#N)=C(N)O2 (stereo unspecified)	2.6%	2.0%	44.9	2.6%	3.0%	?
CN(Cc1ccccc1)C(=O)c1ccc([N+](=O)[O-])o1	9.28µM*	-68.5%	-37.8	?	39.8µM*	26.1%
CCN(CC)S(=O)(=O)c1cccc(-c2nnc(SCC(N)=O)n2C)c1	-3.3%	-1.0%	28.1	2.6%	1.4%	?
COc1cccc(C(=O)Nc2ccc3c(cc2=O)[C@@H](NC(C)=O)CCc2cc(OC)c(OC)c(OC)c2-3)c1	8.28µM*	0.3%	.	31.6µM*	0.0%	?
COc1cccc2cc(C(=O)C3=C(O)C(=O)N(c4cc(C)on4)C3c3cccs3)oc12 (stereo unspecified)	5.3%	-7.5%	-69.9*	-4.8%	28.2µM*	0.0%
CCCOc1cc(N)ccc1C(=O)OCCN(CC)CC	14.8%	.	-20.8	24.5%	-6.5%	0.721µM*!
Cc1nc(NC(=O)c2cccc(Cl)c2)sc1C(=O)N1CCCCC1	?	0.9%	?	-28.7%	2.8%	27.9%
NC(=NCCc1ccccc1)c1cccc([N+](=O)[O-])c1	?	6.7%	24.1	11.9%	3.0%	0.0%
COC(=O)c1c(NC2=NS(=O)(=O)c3ccccc32)sc2c1CCC(C(C)(C)C)C2 (stereo unspecified)	.	.	32.8	-17.8%	.	.
C/C(=N\Nc1ccccc1C)c1cccnc1	4.1%	0.6%	?	-6.5%	35.5µM*	9.1%
Cc1ccc(-n2c(C)cc(C(=O)COC(=O)c3ccc[nH]c3=O)c2C)cc1	12.3%	-11.0%	37.6	8.1%	-4.7%	?
CCC(C)Nc1nc(-c2c[nH]c3ccccc23)cs1 (stereo unspecified)	8.28µM*	-2.8%	30.3	?	0.8%	?
CCOC(=O)N(C)[C@H]1C[C@H]2c3cc(-c4ccccc4C)ccc3CCN2C[C@H]1[C@H](C)O	.	.	-89.1*	.	.	.
O=C(Nc1ccc(NS(=O)(=O)c2ccccc2)cc1)c1ccccc1Cl	.	-0.9%	10.0	?	.	.
Cc1ccc2c(c1)C1CN(C)CCC1N2C(=S)NC(=O)c1ccc(Br)cc1 (stereo unspecified)	?	23.2%	-62.3*	-20.9%	-15.1%	?
COc1ccc(CCNC(=O)c2cccnc2Cl)cc1OC	.	.	13.7	0.3%	.	.
CCCCn1c(N)c(N(Cc2ccccc2OC)C(=O)CN2C(=O)NC(C)(c3ccccc3)C2=O)c(=O)[nH]c1=O (stereo unspecified)	-4.8%	-4.7%	-16.3	9.8%	-3.5%	-7.1%
Cc1ccc(CN(Cc2ccccc2)C(=S)NCC(=O)NCc2cccnc2)o1	11.7µM*	4.7%	0.3	10.0%	-24.6%	-4.6%
CCOc1ccc(OCc2ccc(C(=O)NN)o2)cc1	71.6%	0.5%	42.8	11.0%	17.7%	181.9%
OCCN(Cc1ccccc1)CC1CCCCC1	6.7%	.	-19.8	2.4%	4.3%	110.5%
Cc1ccc(S(=O)(=O)NNC(=O)C(O)(c2ccccc2)c2ccccc2)cc1	10.8%	4.6%	?	34.0%	0.4%	2.08µM*
COc1ccc(NC(=S)NCCc2c(C)[nH]c3ccc(OC)cc23)cc1	?	1.9%	-68.7*	-22.5%	-0.6%	-0.5%
COc1cc(NC(=O)NCC2CCN(Cc3ccccc3Cl)CC2)cc(OC)c1OC	?	-0.9%	12.1	-28.3%	-6.2%	-0.5%
SMILES	Pf growth 48h	SARS PLP yeast	HCMV inh	HCV inhibitor	Sm TGR inh	Pf growth 96h
CNc1nc(N)c([N+](=O)[O-])c(NCc2ccccc2)n1	?	10.6%	17.6	3.0%	1.9%	?
CCOc1ccc(C(=O)c2cn(CC(=O)Nc3ccc(F)c(F)c3)c3cc4c(cc3c2=O)OCCO4)cc1	.	.	-6.4	.	-9.0%	.
Cc1cc(C)nc(SCC(=O)N/N=C/c2cc(C)n(-c3ccccc3C)c2C)n1	5.22µM*	-26.4%	3.4	16.7%	-19.4%	?
CC(Sc1nnc2ccccn12)C(=O)Nc1ccc2c(c1)OCO2 (stereo unspecified)	22.1%	-0.5%	63.7	4.9%	61.7%	24.5%
COc1ccc(/C=N/NC(=O)c2cc3c(OC)ccc(OC)c3[nH]2)cc1O	3.7µM*	1.6%	?	?	6.0%	?
Cc1ccsc1C(=O)N(C)C1CCS(=O)(=O)C1 (stereo unspecified)	57.1%	3.3%	-19.9	-6.9%	-7.7%	60.1%
O=C(NCC(O)c1nc2ccccc2[nH]1)c1cc2ccccc2[nH]1 (stereo unspecified)	.	.	51.1	.	.	.
Cc1cc(OCCOCCNC(C)C)cc(C)c1Cl	.	-12.0%	-11.9	?	0.5%	4.6%
COc1cccc(CC2(CO)CCCN(Cc3cc(F)ccc3-n3cccn3)C2)c1 (stereo unspecified)	13.1µM*	-1.7%	-19.1	?	-4.0%	36.0%
COc1ccc(-n2nnnc2/C=C\Nc2ccccc2C(=O)c2ccccc2)cc1	?	5.4%	1.1	7.94µM*	6.1%	8.28µM*
CCCCCn1c(NC(=O)c2ccco2)c(C(=O)OCC)c2nc3ccccc3nc21	?	-4.4%	.	?	?	?
O=C(NCC(c1ccco1)N1CCN(c2ccccc2F)CC1)C1CCCCC1 (stereo unspecified)	11.7µM*	-2.0%	-30.4	?	-10.7%	-23.0%
COc1ccccc1OCCCc1c(C)n[nH]c1C	.	-25.2%	31.3	.	-7.9%[11.4 µM]	?
CC(=O)Nc1ccc(Nc2nc(-c3sc(NC(C)=O)nc3C)cs2)cc1	?	2.1%	-27.2	11.2µM*	-0.4%	?
CCCN1CCCC2Cc3nc(N)ncc3CC21 (stereo unspecified)	-5.2%	.	.	.	.	12µM*
Cc1cc(C)cc(-n2c3ccc(NC(=O)Cc4cccc5ccccc45)cc3c(=O)n2C)c1	.	.	-70.5*	.	.	.
Cc1ccc(NC(=S)/N=C(\N)Nc2nc(C)c3cc(C)c(C)cc3n2)cc1C	?	0.0%	-20.9	?	.	10.4µM*
